In PubChem BioAssay AID759 (NMMLSC, 2007):
Out of some 190,000 compounds screened, about 270 (0.14%) were called active. Another 2% or so got no clear call; they are omitted. The sample holds actives, similar compounds and a random draw of the others, so the mix is not that of the screen.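 How the source made its calls: active means GTP binding activity at least 20% away from the 100% baseline, either lowered as inhibitor or raised as activator; inconclusive means flagged as likely green fluorescent, judged across all proteins in the well; inactive means the rest.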

These compounds were tested against GTPase HRas (Homo sapiens) (UniProt P01112) (assay: HRas wt fluorescent GTP binding changes, either direction – biochemical, wildtype, bead-based flow cytometry, multiplex, primary screen (AID 759;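 further: 0% = unlabeled GTP competition control and 100% = no-compound control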)). Details: GST-Ras wt beads, Bodipy-FL-GTP binding, at 10 µM, actives lie on both sides.
GTPase HRas (Homo sapiens), sequence (P01112 whole entry, looked up): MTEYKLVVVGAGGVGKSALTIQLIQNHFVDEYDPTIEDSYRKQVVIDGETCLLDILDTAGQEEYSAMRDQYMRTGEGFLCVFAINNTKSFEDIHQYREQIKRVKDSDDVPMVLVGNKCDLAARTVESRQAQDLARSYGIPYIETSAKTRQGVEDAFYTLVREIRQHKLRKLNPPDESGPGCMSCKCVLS

| Structure (SMILES) | GTP binding activity |
| --- | --- |
| COc1ccc(CN2C(=O)NC(=O)/C(=C\c3ccc(OC)c(OC)c3OC)C2=O)cc1 | 97% (inactive) |
| CCCC(C)n1[nH]c(=O)c2c1NC(=O)CSC2c1ccc(OC)c(OC)c1 (stereo not given) | 98% (inactive) |
| CCOc1ccc(C2SCC(=O)Nc3c2c(C)nn3C2CCOC(C)(C)C2)cc1 (stereo not given) | 73% (active) |
| CC1=CC(=Cc2sc3ccccc3[n+]2C)C=C(C)O1 | 103% (inactive) |
| Cc1ccsc1C(=O)C1CCCN(Cc2ccc(O)cc2)C1 (stereo not given) | 98% (inactive) |
